Hits are enriched below; roughly 27% of the tested compounds scored in any of these assays.
Cav32 inh: human Cav3.2 channel inhibition, primary screen. O95180. Cav3.2-expressing cells, Fluo-4 calcium fluorescence FDSS; active compounds read low. B-score at 10 µM. 100,000 compounds, 4% hits. AID 449739;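 active = single-dose well whose peak fluorescence ratio is a statistical outlier from its plate by either plate-standardised score or position-corrected B-score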
CYP2C9 inh: inhibitors of human CYP2C9. CYP2C9 Supersomes, luciferin-H conversion, luminescence. 96,000 compounds, 20% hits. inhibition, % at 5 µM;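 active = blocking of liver enzyme CYP2C9 beyond about 50% at 5 µM, limit read from the data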
Target sequence (P11712 whole entry, looked up): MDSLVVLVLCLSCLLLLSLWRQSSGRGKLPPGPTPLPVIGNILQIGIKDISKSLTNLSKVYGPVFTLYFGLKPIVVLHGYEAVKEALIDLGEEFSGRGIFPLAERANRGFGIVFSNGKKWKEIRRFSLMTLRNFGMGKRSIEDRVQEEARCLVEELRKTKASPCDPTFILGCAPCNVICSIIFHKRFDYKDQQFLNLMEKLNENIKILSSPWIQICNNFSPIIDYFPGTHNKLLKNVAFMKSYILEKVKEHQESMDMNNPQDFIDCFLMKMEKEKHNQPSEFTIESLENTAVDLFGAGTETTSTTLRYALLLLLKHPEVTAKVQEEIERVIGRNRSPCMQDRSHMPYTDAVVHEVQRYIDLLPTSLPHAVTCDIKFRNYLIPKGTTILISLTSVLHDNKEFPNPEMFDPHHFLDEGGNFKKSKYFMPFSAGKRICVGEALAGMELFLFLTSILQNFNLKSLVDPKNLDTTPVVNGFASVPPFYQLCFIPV
CYP2C19 act: increases human CYP2C19 enzyme activity. P33261. recombinant CYP2C19, luciferin-H EGE luminescence; active compounds read high; 0 = fully inhibited enzyme, 1 = untreated enzyme. activation factor at 5 µM. 96,000 tested, under 10 active. AID 1025;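 active = activation factor of at least 2 at 5 µM in the primary screen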;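 note: 0 = wells with 2.5 mM tranylcypromine and 1 = vehicle-only wells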
CYP2C19 inh: blocks human cytochrome P450 2C19. P33261. CYP2C19 Supersomes, luciferin-H EGE luminescence, 30 min. inhibition, % at 5 µM. 96,000 compounds, 21% hits. AID 778;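 active = CYP2C19 inhibition above a set limit at 5 µM in the primary screen, cut at about 50% in these data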;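 note: plate controls were negative control wells for no effect and 2.5 mM tranylcypromine positive control for full effect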
CYP2C9 activ: activators of human CYP2C9. P11712. recombinant CYP2C9, luciferin-H conversion, luminescence; active compounds read high; factor 1 = untreated enzyme, 0 = blocked. activation factor at 5 µM. 96,000 compounds, 1.4% hits. AID 1024;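 active = activation factor of 2 or more for CYP2C9 at a 5 µM dose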;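 note: 0 = sulfaphenazole-blocked wells and 1 = vehicle-only wells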
* marks the source's active call; other numbers are inactive results.

Results for Cc1cc(C)n(CC(O)CN2c3ccccc3Sc3ccccc32)n1 (stereo not given) ?
Cav32 inh: -6.3*; CYP2C9 inh: 33; CYP2C19 act: 0.3; CYP2C19 inh: 66*; CYP2C9 activ: 0.7

Results for CC(C)c1ccc(N(CC(=O)NCCSC(C)(C)C)S(C)(=O)=O)cc1 ?
Cav32 inh: -0.041; CYP2C9 inh: 38; CYP2C19 act: 0.4; CYP2C19 inh: 61*; CYP2C9 activ: 0.6

How did O=C(CSc1ncnc2nc[nH]c12)N1CCOCC1 do in these assays?
Cav32 inh: 0.39; CYP2C9 inh: -12; CYP2C19 act: 1.1; CYP2C19 inh: -12; CYP2C9 activ: 1.1

Results for N#Cc1c(N)nc2c(c1N)CC(COc1ccccc1)O2 (stereo not given) ?
Cav32 inh: 0.0096; CYP2C9 inh: -8; CYP2C19 act: 1; CYP2C19 inh: -3; CYP2C9 activ: 1.1

What do the screens show for `O=c1c2ccccc2nc(-c2ccc(Cl)cc2)n1C1CCS(=O)(=O)C1` (stereo not given)?
Cav32 inh: -4.2*

How did O=C(Oc1cc(-c2ccccc2)no1)c1ccc(F)cc1 do in these assays?
Cav32 inh: -0.013; CYP2C9 inh: -10; CYP2C19 act: 1.2; CYP2C19 inh: -16; CYP2C9 activ: 1.1

Results for Cc1cccc(NC(=O)CC2S/C(=N/c3nccs3)N(C)C2=O)c1 (stereo not given) ?
Cav32 inh: -0.21; CYP2C9 inh: 80*; CYP2C19 act: 0.5; CYP2C19 inh: 54*; CYP2C9 activ: 0.2

How did O=C(CN(C(=O)CSc1nc2ccccc2o1)c1ccccc1)NC1CCCCC1 do in these assays?
Cav32 inh: -3*; CYP2C9 inh: 50; CYP2C19 act: 0.2; CYP2C19 inh: 77*; CYP2C9 activ: 0.5

What do the screens show for `O=C(OCc1ccccc1)c1ccc2c(c1)-c1ccccc1C2=O`?
Cav32 inh: -0.27; CYP2C9 inh: 55*; CYP2C19 act: 0.7; CYP2C19 inh: 35; CYP2C9 activ: 0.4

What do the screens show for `Cc1ccc(C)c2[nH]c(=O)c(CCNC(=O)C(C)C)cc12`?
CYP2C9 inh: -13; CYP2C19 act: 1.1; CYP2C19 inh: -14; CYP2C9 activ: 1.1

How did Cn1nnnc1SCC(=O)N1CCOCC1 do in these assays?
Cav32 inh: 0.043

Results for Cc1cc(NC(=O)c2cc3ncc(Br)cn3n2)no1 ?
Cav32 inh: 0.77; CYP2C9 inh: 17; CYP2C19 act: 1.1; CYP2C19 inh: -8; CYP2C9 activ: 0.8

Results for COc1ccc(CNC(=O)C(c2ccc(C)cc2)N(Cc2cccs2)C(=O)c2ccc3c(c2)OCCO3)cc1 (stereo not given) ?
CYP2C9 inh: 49; CYP2C19 act: 0.3; CYP2C19 inh: 66*; CYP2C9 activ: 0.5

How did NC(=O)c1ccc(N2CCCCC2)c(N2C(=O)C3CC=CCC3C2=O)c1 (stereo not given) do in these assays?
Cav32 inh: -0.024; CYP2C9 inh: 31; CYP2C19 act: 0.5; CYP2C19 inh: 50*; CYP2C9 activ: 0.7

What do the screens show for `CCN(CC)S(=O)(=O)c1ccc(-c2nnc(SCC(=O)N3c4ccccc4CC3C)o2)cc1` (stereo not given)?
Cav32 inh: -1.7; CYP2C9 inh: 4; CYP2C19 act: 1.1; CYP2C19 inh: -8; CYP2C9 activ: 1

Results for COc1ccc(OC)c(C(=O)c2nc3c(n2O)CCCCC3)c1 ?
Cav32 inh: -0.014; CYP2C9 inh: 51*; CYP2C19 act: 0.7; CYP2C19 inh: 34; CYP2C9 activ: 0.5

Results for O=C(Nc1ccc(-c2noc(CCc3ccccc3)n2)cc1)c1ccco1 ?
Cav32 inh: -0.0075; CYP2C9 inh: 71*; CYP2C19 act: 0.6; CYP2C19 inh: 41; CYP2C9 activ: 0.3

How did CCOC(=O)CCn1cc(F)c(=O)n(Cc2ccccc2)c1=O do in these assays?
Cav32 inh: 1.3; CYP2C9 inh: 11; CYP2C19 act: 0.5; CYP2C19 inh: 52*; CYP2C9 activ: 0.9

Results for CCC(=O)c1ccccc1OCCSc1nc(C)cc(=O)[nH]1 ?
Cav32 inh: 0.19; CYP2C9 inh: 45; CYP2C19 act: 0.3; CYP2C19 inh: 72*; CYP2C9 activ: 0.5

How did CC(C)C1N(c2ccccc2)C(N)=C(C#N)C1(C#N)C#N (stereo not given) do in these assays?
Cav32 inh: 0.18; CYP2C9 inh: 16; CYP2C19 act: 0.5; CYP2C19 inh: 49; CYP2C9 activ: 0.8

What do the screens show for `COc1ccccc1-c1cn[nH]c(=S)n1`?
Cav32 inh: 0.11; CYP2C9 inh: 2; CYP2C19 act: 1; CYP2C19 inh: 4; CYP2C9 activ: 1

What do the screens show for `Cc1cc(OCCSc2nnc(-c3cccs3)n2C)ccc1Cl`?
Cav32 inh: -3.8; CYP2C9 inh: 40; CYP2C19 act: 0.4; CYP2C19 inh: 62*; CYP2C9 activ: 0.6

Results for Cc1ccc(Cn2ncc3c(N4CCN(Cc5ccc(Cl)cc5)CC4)ncnc32)cc1 ?
CYP2C9 inh: 34; CYP2C19 act: 0.9; CYP2C19 inh: 9; CYP2C9 activ: 0.7

Results for Cc1ccc(/C=N/n2c(COc3ccccc3)n[nH]c2=S)s1 ?
Cav32 inh: -0.045; CYP2C9 inh: 77*; CYP2C19 act: 0.9; CYP2C19 inh: 15; CYP2C9 activ: 0.2

Results for COc1ccc(N2CCN(C(=O)CSc3nnc(Cn4nnc5ccccc54)n3C)CC2)cc1 ?
Cav32 inh: 0.11; CYP2C9 inh: 34; CYP2C19 act: 0.8; CYP2C19 inh: 15; CYP2C9 activ: 0.7

Results for NCCCC[C@H]1CNC(=O)C(=O)N1CCC12CC3CC(CC(C3)C1)C2 ?
Cav32 inh: 0.93

What do the screens show for `COc1cccc2c(=O)n(CC(=O)NC3CCCCC3)ccc12`?
Cav32 inh: 0.29; CYP2C9 inh: -118; CYP2C19 act: 0.7; CYP2C19 inh: 28; CYP2C9 activ: 2.2*

What do the screens show for `C[C@]1(C(=O)O)C=C[C@@H](Cc2ccccc2)N1C(=O)c1ccccc1`?
Cav32 inh: -0.0086

Results for O=C(NC12CC3CC(CC(C3)C1)C2)C12CC3CC(C1)CC(n1cnc(Cl)n1)(C3)C2 ?
Cav32 inh: 0.25; CYP2C9 inh: -2; CYP2C19 act: 0.7; CYP2C19 inh: 27; CYP2C9 activ: 1

How did COc1ccc(Cc2nc(-c3cccs3)no2)cc1OC do in these assays?
Cav32 inh: -1.8; CYP2C9 inh: 65*; CYP2C19 act: 0.2; CYP2C19 inh: 78*; CYP2C9 activ: 0.3

What do the screens show for `O=C(N/C=C\c1ccccc1)NCc1ccc(Cl)cc1Cl`?
Cav32 inh: -1.6; CYP2C9 inh: 20; CYP2C19 act: 0.7; CYP2C19 inh: 27; CYP2C9 activ: 0.8

Bioassay records as filed in PubChem.
